Experimental data: the supplement of paper PMC7801607

System: Plasmodium berghei ANKA liver stage in HepG2-A16-CD81
Assay: % inhibition of liver stage parasite viability (luciferase); higher = more inhibition
Conditions: 5 µM; 48 h
Protocol: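 Single-concentration screen of the MMV Pandemic Response Box. P. falciparum NF54 asexual blood stages: pLDH assay, 72 h at 37 °C, 2 and 20 µM, n=2. Stage IV/V gametocytes (NF54): luciferase reporter (NF54-Pfs16-GFP-Luc, 48 h), ATP bioluminescence (24 h) and PrestoBlue (48 h) at 1 and 5 µM, n=1. P. berghei liver stage (luciferase in HepG2-A16-CD81, 48 h post infection) at 5 µM, n=4. All normalised to DMSO and kill controls as % inhibition.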

SMILES | % inhibition of liver stage parasite viability
N#C/C(=C1/SC[C@H](c2ccc(Cl)cc2Cl)S1)n1ccnc1 | 24%
CCC(C)n1ncn(-c2ccc(N3CCN(c4ccc(OCC5COC(Cn6cncn6)(c6ccc(Cl)cc6Cl)O5)cc4)CC3)cc2)c1=O (stereo not given) | 46.4%
CC(C)C(=O)N[C@H]1[C@H]([C@H](O)[C@H](O)CO)OC(C(=O)O)=C[C@@H]1N=[N+]=[N-] | 10.3%
O=S(=O)(Nc1ccccc1)c1ccc(NC(=S)Nc2ccccc2)cc1 | 25.7%
C=CCN(C(=O)OCc1ccc([N+](=O)[O-])cc1)C1CCN(CC[C@](C)(CN(C)S(=O)(=O)c2ccccc2)c2ccccc2)CC1 | 42.2%
CCCNc1ccc(S(=O)(=O)Nc2cc(C)on2)cc1 | 32.4%
CC(=N)N1CC[C@H](SC2=C(C(=O)O)N3C(=O)[C@@H]([C@@H](C)O)[C@H]3C2)C1 | 5.53%
Cc1nc2ccc(Oc3ccccc3)cc2c2c1CCN2CCc1ccccc1 | 27%
N#Cc1c(F)c(Cl)c(NCc2ccccc2)c(C#N)c1F | 22.3%
NC(=O)[C@@H]1CC[C@@H]2CN1C(=O)N2OS(=O)(=O)O | 12.2%
CCCCSc1nc(N)c2[nH]c(=O)c(=O)n(Cc3ccccc3)c2n1 | -9.6%
O=C(CSc1nnc(Br)n1-c1ccc(C2CC2)c2ccccc12)Nc1ccc(C(=O)O)cc1Cl | 27.6%
CC[N+]1(C/C2=C/CCCCCC2)CCC(NC(=O)C2c3cc(Cl)ccc3Oc3ccc(Cl)cc32)CC1 (stereo not given) | 6.03%
NC[C@H]1O[C@H](O[C@H]2[C@H](O)[C@@H](O[C@H]3O[C@H](CO)[C@@H](O)[C@H](N)[C@H]3O)[C@H](N)C[C@@H]2N)[C@H](N)C[C@@H]1O | 36.3%
CCc1ccccc1OCCN1CCCCCC1 | 17.2%
Clc1ccc(Cn2c(CN3CCCC3)nc3ccccc32)cc1 | 22.9%
C=C(C)[C@@H]1CC[C@]2(C(=O)O)CC[C@]3(C)[C@H](CC[C@@H]4[C@@]5(C)CC[C@H](O)C(C)(C)[C@@H]5CC[C@]43C)[C@@H]12 | 57%
CC(=O)N1CCN(c2ccc(OCC3COC(Cn4ccnc4)(c4ccc(Cl)cc4Cl)O3)cc2)CC1 (stereo not given) | 16.4%
CC(C)n1cnc2c(NCc3ccccc3)nc(NCc3ccccc3)nc21 | 17.1%
Cc1ccc(NC(=O)c2cc(Cl)ccc2O)cc1 | 78.5%

SMILES | % inhibition of liver stage parasite viability
Cc1ncc([N+](=O)[O-])n1CC(C)O (stereo not given) | 13.9%
Cc1nc(-c2ccc(C3N(C)c4ccc(F)cc4C(=O)N3c3ccccc3)s2)cs1 (stereo not given) | 31.9%
CCN(CC)CCn1c(=N)n(CC(O)COc2ccc(Cl)cc2Cl)c2ccccc21 (stereo not given) | 42.1%
CCN(CC)CCCC(C)Nc1ccnc2cc(Cl)ccc12 (stereo not given) | 14.3%
O=c1cc(NCCCN[C@@H]2CCOc3c(Br)cc(Br)cc32)[nH]c2ccsc12 | 74.7%
CC(C)/N=c1\cc2n(-c3ccc(Cl)cc3)c3ccccc3nc-2cc1Nc1ccc(Cl)cc1 | 59.4%
Cc1cc(CCCOc2c(C)cc(-c3noc(C(F)(F)F)n3)cc2C)on1 | -23.2%
Cc1c(OCC(F)(F)F)ccnc1CS(=O)c1nc2ccccc2[nH]1 (stereo not given) | -23.2%
CC1CCc2c(N3CCC(O)CC3)c(F)cc3c(=O)c(C(=O)O)cn1c23 (stereo not given) | 17.1%
CN(C)CCNC(=O)c1cccc2cccnc12 | 16.5%
CN(Cc1ccc(C(C)(C)C)cc1)Cc1cccc2ccccc12 | 10.2%
O=C(CCCC(F)(F)F)N1CCC(c2nc(-c3nccs3)no2)CC1 | -0.37%
Clc1cccc(-c2nnc(-c3ccccc3)o2)c1 | -89.2%
OB1OCc2cc(Cl)ccc21 | 23.6%
O=C(Nc1nnc(-c2ccc(Cl)cc2)o1)c1ccc(F)cc1 | 63.4%
c1ccc(-c2nnc3c4ccccc4c(N4CCNCC4)nn23)cc1 | 7.03%
COC1CC2CCC(C)C(O)(O2)C(=O)C(=O)N2CCCCC2C(=O)OC(C(C)CC2CCC(OCCO)C(OC)C2)CC(=O)C(C)/C=C(\C)C(O)C(OC)C(=O)C(C)CC(C)/C=C/C=C/C=C/1C (stereo not given) | 0.0625%
Nc1ccc(-c2nc3cc(C(F)(F)F)ccc3n2C23CC4CC(CC(C4)C2)C3)cc1 | 20.5%
O=C(c1ccc(F)cc1)N1CCN2C(=O)c3ccccc3C12c1ccccc1 (stereo not given) | 26%
CN(O)C(=O)c1cc2c(CN3CCC[C@H]3C(N)=O)cn(Cc3ccc(F)cc3)c2cn1 | 24.6%
